Bioassay records as filed in PubChem.
Sampled rows, rich in hits. Any-hit rate of the full collection: about 7.4%.
KinaseGlo FLuc: Kinase-Glo luciferase inhibition (counter-screen) | Potency, µM (highest dose often 38.3 µM), usual class: inhibitors | Kinase-Glo luciferase, ATP luminescence, 8 min | Q27757 | hit rate 0.28% among 200,000; also: nearly all actives have a fitted effect of over 60% in size
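Kinase-Glo luciferase light output from ATP and luciferin was measured with 10 uM ATP, within the enzyme's linear range. Buffer: 50 mM imidazole pH 7.2, 50 mM KCl, 7 mM MgCl2, 0.01% Tween 20, 0.05% BSA; luminescence read after 8 min at ambient temperature.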
Rab9 promoter act: activators of Rab9 promoter; Huh7 Rab9 promoter-luciferase reporter, luminescence, 24 h; Potency, µM (titrated, usually from 9.22 µM), usual class: activators; hit rate 2.8% among 320,000; also: nearly all actives have a fitted effect of over 60% in size
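Luciferase signal after 10 min detection reagent at ambient indicates Rab9 promoter upregulation; stably transfected Huh7 cells were treated 24 h with compound in DMSO at 37 °C, 5% CO2.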
SMN2 splice up: enhancers of SMN2 splice variant expression. Potency, µM (doses to about 46.1 µM), hits mostly activators. hit rate 2.8% among 210,000. HEK293 SMN2-luciferase splicing reporter, luminescence, 30-36 h; also: nearly all actives have a fitted effect of over 55% in size
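HEK293 cells carry an SMN2 […]–luciferase reporter in which exon 7 inclusion puts luciferase in frame. Cells were plated 10-12 h before compound addition, then incubated 30-36 h at 37C. ONE-Glo luminescence was read; sodium butyrate at 4.5 mM final served as control.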
FLuc modulator: counter-screen for miR-21 project: firefly luciferase inhibitors or activators; AID 588342; Potency, µM (highest dose often 57.5 µM), hits mostly inhibitors; hit rate 6.9% among 360,000; purified FLuc, Km substrates, luminescence inhibition; P08659; also: nearly all actives have a fitted effect of over 55% in size
Target sequence (P08659 whole entry, looked up): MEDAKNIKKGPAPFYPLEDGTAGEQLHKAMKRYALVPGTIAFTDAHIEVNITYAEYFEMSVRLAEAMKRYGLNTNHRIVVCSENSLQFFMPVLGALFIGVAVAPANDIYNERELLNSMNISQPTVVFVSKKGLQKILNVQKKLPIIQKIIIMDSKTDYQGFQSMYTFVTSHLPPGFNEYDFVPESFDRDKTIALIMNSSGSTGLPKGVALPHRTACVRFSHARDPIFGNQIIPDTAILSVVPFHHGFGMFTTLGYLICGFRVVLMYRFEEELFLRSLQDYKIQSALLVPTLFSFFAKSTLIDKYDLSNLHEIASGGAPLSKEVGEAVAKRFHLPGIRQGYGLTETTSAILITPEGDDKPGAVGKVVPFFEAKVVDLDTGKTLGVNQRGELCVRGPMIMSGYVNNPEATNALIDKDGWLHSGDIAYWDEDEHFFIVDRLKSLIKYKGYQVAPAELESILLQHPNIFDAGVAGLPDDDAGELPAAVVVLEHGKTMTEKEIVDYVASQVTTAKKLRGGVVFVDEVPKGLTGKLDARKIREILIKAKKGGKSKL
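Purified P. pyralis luciferase (10nM final) with 10uM D-luciferin and 10uM ATP (Km levels) in 50mM Tris acetate pH 7.5, 10mM Mg acetate, 0.01% Tween-20, 0.05% BSA; qHTS 6-point titration, ~60 µM downward; luminescence read.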
ELG1 genotox: genotoxicity induction in ELG1-luciferase HEK293T cells; Potency, µM (series often up to 46 µM), actives largely listed as activators; AID 504466; hit rate 1.3% among 330,000; HEK293T ELG1-luciferase reporter, luminescence, 16 h; also: nearly all actives have a fitted effect of over 60% in size
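Reporter readout depends on ELG1 protein level, which increases with genetic stress. After 16 hr compound exposure at 37 °C, luciferase activity was quantified using ONE-Glo.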
NPC1 promoter act: NPC1 promoter activation. hit rate 2.4% among 320,000. AID 485313. Huh7 NPC1 promoter luciferase reporter, 24 h. Potency, µM (series often up to 9.22 µM), most hits filed as activators; also: nearly all actives have a fitted effect of over 60% in size
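Stable NPC1-promoter luciferase Huh7 line; cpd (DMSO) 24 h, 37 °C, 5% CO2; Amplite luciferase reagent 10 min RT; luminescence readout. qHTS format.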
Numbers stand for hits; . = inactive; ? = inconclusive; / = not tested or not shown; [ ] = another dose, or the depositor's remark. Calls follow the shape of the dose curve; as a rule, active = well fitted curve in the direction sought with a large enough effect; inconclusive = small, poorly fitted or top-dose-only effect, or another doubt; inactive = no such curve, though single readings can be large; an effect the other way counts as inactive or inconclusive.

SMILES | KinaseGlo FLuc | Rab9 promoter act | SMN2 splice up | FLuc modulator | ELG1 genotox | NPC1 promoter act
CC(=O)N1CCN(C(=O)c2ccc(Cl)c(NC(=O)c3cccs3)c2)CC1 | / | . | / | . | . | .
O=C(Nc1cccc(S(=O)(=O)N2CCOCC2)c1)C1CCN(S(=O)(=O)c2ccccc2)CC1 | / | . | / | . | . | .
Cc1cccc(NC(=O)CSc2cc(C)c3ccccc3n2)c1 | / | / | 8.91µM | . | / | /
O=C(CSc1nnc(-c2ccc(O)cc2)o1)Nc1ccccc1Br | / | 3.16µM | / | / | 10.3µM | 2.82µM
O=C(CCC1N=C2c3ccccc3N=C(SCc3cccc(F)c3)N2C1=O)NCCc1ccccc1 (centres undefined) | / | / | / | . | / | /
O=C(/C=C/Nc1ccc(F)c(Cl)c1)c1ccccc1 | / | 3.5µM | / | 2.4µM | 18µM | ?
CCc1ccc2oc(-c3cc(N)ccc3Cl)nc2c1 | . | 2.51µM | ? | 0.239µM | 2.06µM | 3.98µM
Cc1ccc2oc(-c3cccc(NC(=O)c4ccc(Br)o4)c3)nc2c1 | . | . | . | 21µM | ? | .
Cc1ccn2cc(-c3cccc([N+](=O)[O-])c3)nc2c1 | ? | ? | 1.8µM | 0.67µM | 0.46µM | 0.56µM
CSc1cccc(NC(=O)COc2ccccc2)c1 | . | . | . | 17µM | . | .
O=C(NC1=NCCS1)c1ccc(C(F)(F)F)cc1 | / | .[1.84 µM] | / | 10.7µM | ? | 2.82µM
Cc1ccccc1CN1CCc2cc([N+](=O)[O-])ccc21 | / | . | / | . | . | .
COc1cc(C2NC(=O)NC(C)=C2C(=O)OC2CCCC(C)C2)cc(Br)c1O (centres undefined) | / | . | / | . | . | .
CCN(c1ccc(C)cc1)S(=O)(=O)c1nnc(NC(=O)C2CCCCC2)s1 | / | / | / | 10.7µM | / | /
COC(CNc1ncnc2sc(-c3ccccc3)cc12)OC | / | .[1.84 µM] | / | ? | . | .
COc1ccc(N2C(=O)c3ccccc3NC2c2ccc(NC(C)=O)cc2)c(OC)c1 (centres undefined) | / | . | / | . | . | .
Brc1ccc(/C=N/Nc2ccccn2)cc1 | . | 3.5µM | / | 6.7µM | ? | ?
CN(Cc1cn(-c2ccccc2)nc1-c1ccc(F)cc1)C(=O)CCC(=O)O | . | . | . | 12µM | . | .
Cc1c(CCC(=O)O)c(=O)oc2cc(OCc3cccc(F)c3)ccc12 | / | . | / | ? | . | .
Nc1c(C(=O)NC2CCCC2)c2nc3ccccc3nc2n1/N=C/c1ccco1 | . | . | . | . | . | .
Cc1onc(-c2ccccc2Cl)c1C(=O)Nc1nnc(C(C)C)s1 | . | . | . | . | . | .
CCN(CC)c1ccc(C(=O)Nc2ccccc2)cc1[N+](=O)[O-] | . | ? | 11µM | 12µM | . | ?
C[C@H](NC(N)=O)C(=O)Nc1ccc(OCc2ccccc2)cc1 | . | 3.55µM | 15.8µM | ? | . | ?
COC(=O)C1=C(C(=O)OC)[C@@H]2N(C)c3ccccc3[C@@]23C[C@@H](C(=O)OC)N(S(=O)(=O)c2ccc(C(F)(F)F)cc2)C3=N1 | .[7.66 µM] | / | .[9.22 µM] | / | / | /
Cc1ccccc1-c1nc2sc(-c3ccccc3)cc2c(=O)o1 | . | . | . | 4.78µM | . | .
SMILES | KinaseGlo FLuc | Rab9 promoter act | SMN2 splice up | FLuc modulator | ELG1 genotox | NPC1 promoter act
CCOc1ccc(CN(C)CC(=O)Nc2ccccc2C(=O)NC2CC2)cc1 | / | . | / | . | . | .
Nc1nc(-c2ccccn2)nc(N)c1Cc1c(F)cccc1Cl | . | . | . | 27µM | . | .
COc1ccc(-c2cc(C)nc3c(-c4ccccc4)cnn23)cc1 | . | 0.56µM | ? | 0.67µM | 0.65µM | 0.5µM
COc1ccc(C)cc1NC(=O)c1cc(S(=O)(=O)N2CCN(c3cccc(C)c3C)CC2)ccc1F | / | / | / | . | / | /
O=C(Nc1ccc(NC(=S)NC(=O)c2ccco2)cc1)c1ccccc1 | / | . | / | . | . | .
Cc1ccc2oc(C(=O)Nc3nnc(CC(C)C)s3)cc(=O)c2c1 | / | / | . | ? | / | /
Cc1nnc(C)n1/N=C/c1ccc(-c2ccccc2Cl)o1 | / | . | / | . | 23.1µM | .
c1ccc(Oc2cccc(OCCn3cncn3)c2)cc1 | . | . | . | ? | . | .
COc1ccc(-c2csc(-c3ccc(O)cc3)n2)cc1 | / | . | / | 9.53µM | ? | .
COC(=O)Cc1ccc(NC(=O)c2ccc(Br)o2)cc1 | . | ? | ? | 17µM | 18µM | ?
